Rows were chosen to be rich in hits. Some 12% of all compounds tested hit in one or more screens of this group.
SARS PLpro yeast: qHTS of Yeast-based Assay for SARS-CoV PLP; S. cerevisiae expressing SARS-CoV PLpro, growth rescue; 330,000 tested, 0.19% active; Potency, µM (top dose mostly 32.9 µM), inactives show at the top dose activity, positive = growth rescue, hits mostly activators; AID 485353, 2010; calls by dose curve; further: 0% is about no effect; nearly all actives have a fitted effect of over 55% in size
Pf growth 96h: Primary qHTS for delayed death inhibitors of the malarial parasite plastid, 96 hour incubation | P. falciparum luciferase reporter growth, 96 h | Potency, µM (top dose mostly 28.7 µM), inactives show at the highest dose activity change, negative = inhibition, actives largely listed as inhibitors | 320,000 tested, 6.9% active | AID 504834, 2011; further: on the % scale 0 is the no-effect control and ±100 the full control effect
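Readout is luminescence from an integrated firefly luciferase in P. falciparum. Red cells, 2% hematocrit and 0.05% parasitemia final, were cultured with compound through two parasite generations (96 hours) at 37 C, 5% CO2.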
Pf growth 48h: Primary qHTS for delayed death inhibitors of the malarial parasite plastid, 48 hour incubation. Potency, µM (titrated, usually from 28.7 µM), inactives show top-dose activity change, negative = inhibition, usual class: inhibitors. P. falciparum luciferase growth in erythrocytes, 48 h. 310,000 tested, 5.9% active; further: on the % scale 0 is the no-effect control and ±100 the full control effect
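Luciferase-expressing P. falciparum in infected erythrocytes (2% hematocrit, 0.1% parasitemia final) in RPMI 1640/0.5% Albumax were exposed to compound for 48 hours at 37 C, 5% CO2; growth read as luminescence.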
Sm TGR block: qHTS Assay for the Inhibitors of Schistosoma Mansoni Peroxiredoxins; Schistosoma mansoni thioredoxin glutathione reductase (TGR), Q962Y6; Potency, µM (series often up to 114 µM), for the others: at the highest dose activity change, negative = inhibition, hits mostly inhibitors; AID 485364, 2010; purified TGR, DTNB reduction, TNB absorbance 405 nm; 360,000 tested, 3% active; further: on the % scale 0 is the no-effect control and ±100 the full control effect; nearly all actives have a fitted effect of over 60% in size
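Kinetic colorimetric format: TGR-catalysed, NADPH-driven DTNB reduction monitored via TNB absorbance. Enzyme dispensed at 20 nM; compound exposure 15 min at room temperature before reaction start.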
Numbers without * were called inactive; u = inconclusive; x = no result given; [ ] = remark or other dose. Unless noted, the call rests on the fitted dose curve; in most records, active means well fitted curve in the direction sought with a large enough effect; inconclusive means small, poorly fitted or top-dose-only effect, or another doubt; inactive means no such curve, though single readings can be large; an effect the other way counts as inactive or inconclusive. Potency means the concentration at half of the fitted maximal effect.

SMILES	SARS PLpro yeast	Pf growth 96h	Pf growth 48h	Sm TGR block
CCOC(=O)C1CCCN(C(=O)c2ccc(S(=O)(=O)Nc3ccccc3OC)cc2)C1 (stereo unspecified)	0.9%	u	11.7µM*	-19.7%
Cc1ccc(NC(=O)Nc2nnc(N3CCCC3)s2)cc1C	x	x	x	-7.3%
CC(=O)c1cccc(NC(=O)CCc2nnc3ccc(N4CCOCC4)nn23)c1	22.1%	10.4µM*	-10.6%	0.8%
Cc1ccc(O)c(C(=O)CC(=O)c2ccccc2Cl)c1	-4.0%	15.6%	14.7µM*	x
COc1cc(Cl)c(NC(=O)CCS(=O)(=O)c2cc3c(cc2Cl)NC(=O)CO3)c(OC)c1	x	x	x	2.1%
COc1ccc(C(Sc2ccccc2)c2ccccc2)cc1OC (stereo unspecified)	-1.7%	u	u	-15.0%
Cc1ccc(S(=O)(=O)N2CCC(C(=O)NCC3CCCCC3)CC2)cc1	11.1%	u	-30.0%	-26.2%
CCOC(=O)N1CCN(C(=O)C(CC(C)C)NS(=O)(=O)c2ccc(C)cc2)CC1 (stereo unspecified)	-1.5%	0.1%	-13.4%	-5.2%
Nc1ccc(Cc2ccc(N)c(O)c2)cc1O	-3.6%	u	170.9%	39.8µM*
O=C1NC(=O)/C(=C\c2ccccc2Oc2ccc(F)c(F)c2)S1	2.5%	u	13.6%	0.0%
c1ccc(-c2nnc3sc(-c4ccncc4)nn23)cc1	2.3%	x	-25.8%	-8.1%
CCCCNC(=O)C(C)N(CCN(C)C)C(=O)CCCN1C(=O)NC(c2ccc([N+](=O)[O-])cc2)C(C(=O)OCc2ccccc2)=C1C (stereo unspecified)	11.3%	x	x	x
COc1ccc(NC(=O)Nc2ccc([N+](=O)[O-])cc2)cn1	10.7%	u	u	-7.3%
COc1ccc(CN2CCC(C(=O)Nc3ccc(Oc4cccnc4)cc3)CC2)c(C)c1C	2.2%	29.0%	7.38µM*	2.8%
Cc1ccc(NC(=O)CN2CCN(C3CCCCC3)C(=O)C2=O)cc1C	x	x	x	1.2%
COC(=O)/C(=C/c1c[nH]c2ccccc12)NC(C)=O	7.4%	u	35.2%	-4.1%
CC1CCCN(C(=O)C(C)Nc2cc(Cl)ccc2N2CCOCC2)C1 (stereo unspecified)	5.1%	0.657µM*	u	39.8µM*
CC(C)CC(NC(=O)C(NC(=O)C1CCC(=O)N1C(=O)OCc1ccccc1)C(C)C)C(=O)N1CCCC1C(N)=O (stereo unspecified)	2.9%	u	15.8%	-9.2%
CCOC(=O)c1cccc(NC(=O)C2Cc3ccccc3N2C(=O)c2ccccc2)c1 (stereo unspecified)	x	x	x	-2.0%
CC(Oc1ccc(F)cc1)C(=O)Nc1cc(C(F)(F)F)ccc1-n1cncn1 (stereo unspecified)	-1.1%	0.415µM*	0.586µM*	56.9%
COC(=O)c1cccc(Cn2c(Cl)c(/C=N/Nc3ccccc3C)sc2=O)c1	-16.2%	u	u	7.94µM*
Cc1cc(C)nc(SC2CC(=O)N(c3ccc(Br)cc3)C2=O)n1 (stereo unspecified)	-4.0%	-16.3%	2.4%	50.1µM*
CCOc1ccccc1N(C)C(=O)c1ccc2c(=O)n3c(nc2c1)CCCCC3	29.0%	1.47µM*	u	-14.4%
CCc1ccc(NC(=O)C2CCCN(S(=O)(=O)c3c(C)[nH]c(=O)[nH]c3=O)C2)cc1 (stereo unspecified)	1.0%	30.5%	u	0.9%
CCOC(=O)C1CCCN(CC(=O)Nc2ccc(C(=O)Nc3ccccc3OC)cc2)C1 (stereo unspecified)	-0.7%	u	11.7µM*	-10.8%
SMILES	SARS PLpro yeast	Pf growth 96h	Pf growth 48h	Sm TGR block
COc1ccc(CCNC(=O)c2ccc(OCc3c(C)noc3C)cc2)cc1OC	-6.2%	u	9.28µM*	-2.0%
Oc1ccc(Cl)cc1CNCC1CCCCC1	0.4%	11.7µM*	1.85µM*	-6.8%
NC(=O)C1=C[C@@H](c2ccccc2)C[C@@H](OCc2ccc(CO)cc2)O1	-1.7%	64.4%	33.8%	50.1µM*
O=C(Nc1cccn2ncnc12)C(F)(F)F	2.9%	32.0%	243.0%	2.1%
COC(=O)C1=CN(Cc2ccc(OC)c(OC)c2)C=C(C(=O)OC)C1c1cccc(F)c1	-2.3%	10.4µM*	9.28µM*	9.8%
O=C(CCCC1=NS(=O)(=O)c2ccccc2N1)OCc1ccc(Cl)cc1	-0.4%	u	u	-13.5%
CCC(=O)N1N=C(c2ccc(NS(=O)(=O)c3ccccc3)cc2)CC1c1ccco1 (stereo unspecified)	3.9%	x	x	x
CC1(C)CC(=O)C2=C(C1)OC(N)=C(C#N)C21CCC2(CC1)OCCO2	x	64.3%	2.2%	22.4µM*
Cc1cc(C)nc(N2CCC(CNC(=O)CCc3ccccc3)CC2)n1	-13.8%	10.4µM*	u	-3.0%
COc1ccc(C2c3c(n(C)c4ccccc34)C(=O)N2CC(=O)Nc2cccc(Cl)c2C)cc1 (stereo unspecified)	x	x	x	3.9%
Cc1ccc(S(=O)(=O)CCC(=O)N(CCCN2CCOCC2)c2nc3ccccc3s2)cc1	-1.4%	75.4%	50.7%	14.1µM*
CC(C)C1C(=O)CC(c2ccccc2)NC1c1ccccc1 (stereo unspecified)	1.3%	1.17µM*	-28.4%	11.0%
CC(=O)N1c2ccccc2CC1C(=O)NCc1cccc(Cl)c1 (stereo unspecified)	x	x	x	5.7%
Cc1ccc(S(=O)(=O)c2cc3c(=O)n4ccccc4nc3n(C3CCCC3)c2=N)cc1	2.7%	8.8%	5.22µM*	-8.5%
CCOC(=O)N1CCN(C(=O)CNC(=O)c2ccc(Cl)cc2Cl)CC1	9.8%	u	u	-1.5%
COc1ccccc1CCNC(=O)/C(=C/c1cccnc1)NC(=O)c1ccccc1	-24.9%	10.4µM*	-11.3%	u
C#CCOCCOCCOCCNc1nc(N2CCN(C(=O)CCCCCCCCCCNC(=O)Cn3cc(CCCCCN)nn3)CC2)nc(N2CCN(C(=O)CCCCCCCCCCNC(=O)[C@@H](CCSC)n3cc(CCO)nn3)CC2)n1	0.0%	1.04µM*	1.17µM*	u
C#CC[N+](C)(C)CCCCCCCC	1.5%	u	3.7µM*	5.7%
Cn1ncc2c(c(SCc3ccc(Cl)cc3Cl)nn2C)c1=O	-0.1%	u	7.38µM*	30.8%
CCOC(=O)c1c(CSC(=N)N)n(-c2ccccc2)c2cc(Br)c(OC(C)=O)cc12	0.0%	2.08µM*	2.94µM*	-3.5%
Cc1nn(Cc2cccc(C(=O)Nc3ccn(Cc4c(F)c(F)cc(F)c4F)n3)c2)c(C)c1[N+](=O)[O-]	5.8%	13.1µM*	x	-0.4%
Cc1ccc(-c2nn(-c3ccccc3)cc2C(=O)N2CCN(c3ccccn3)CC2)cc1	-0.2%	u	u	10.8%
COC(=O)C1=CN(Cc2cccs2)C=C(C(=O)OC)C1c1cccc(O)c1	1.1%	u	-20.6%	-12.7%
Cc1ccc(-c2nc3c4cnn(-c5cc(Cl)ccc5Cl)c4ncn3n2)cc1	x	x	x	2.2%
COc1ccc(CN2C(=O)Cc3c2nc(N)c2c(N)nc(N4CCCCC4)c(C#N)c32)cc1	10.0%	u	u	-2.3%
Cc1ccc(OCc2nc3ccccc3n2Cc2ccccc2Cl)cc1	x	x	x	11.6%
COc1ccc2nc(Nc3sc4c(c3C(N)=O)CCCC4)sc2c1	-66.2%	u	-19.3%	12.6µM*
CN(CC(=O)Nc1ccc(Cl)c(C(F)(F)F)c1)C(=O)/C=C/c1ccco1	-18.8%	-0.9%	-6.8%	-2.6%
